From ChEMBL document CHEMBL3988442, “University of Dundee, Small-Polar-MMV Screening Library” (2021) come the findings set out here.

For part of these data: Results with a measured potency or affinity are listed apart.

Common to all, as to parameters: scale not given: direction of the effect not stated beside the values
Assay [1] concerns the target Protein translocase subunit SecA (Escherichia coli (strain K12)) (UniProt P10408). The assay can be described thus: Assay to Identify E. coli SecA ATPase Inhibitors. It is filed as functional. The settings on record: 30 µM.
In assay [2] the target is T1, Ubiquitin-activating enzyme e1, putative (Leishmania donovani (strain BPK282A1)) (UniProt E9BSI1).
T1 sequence (whole entry): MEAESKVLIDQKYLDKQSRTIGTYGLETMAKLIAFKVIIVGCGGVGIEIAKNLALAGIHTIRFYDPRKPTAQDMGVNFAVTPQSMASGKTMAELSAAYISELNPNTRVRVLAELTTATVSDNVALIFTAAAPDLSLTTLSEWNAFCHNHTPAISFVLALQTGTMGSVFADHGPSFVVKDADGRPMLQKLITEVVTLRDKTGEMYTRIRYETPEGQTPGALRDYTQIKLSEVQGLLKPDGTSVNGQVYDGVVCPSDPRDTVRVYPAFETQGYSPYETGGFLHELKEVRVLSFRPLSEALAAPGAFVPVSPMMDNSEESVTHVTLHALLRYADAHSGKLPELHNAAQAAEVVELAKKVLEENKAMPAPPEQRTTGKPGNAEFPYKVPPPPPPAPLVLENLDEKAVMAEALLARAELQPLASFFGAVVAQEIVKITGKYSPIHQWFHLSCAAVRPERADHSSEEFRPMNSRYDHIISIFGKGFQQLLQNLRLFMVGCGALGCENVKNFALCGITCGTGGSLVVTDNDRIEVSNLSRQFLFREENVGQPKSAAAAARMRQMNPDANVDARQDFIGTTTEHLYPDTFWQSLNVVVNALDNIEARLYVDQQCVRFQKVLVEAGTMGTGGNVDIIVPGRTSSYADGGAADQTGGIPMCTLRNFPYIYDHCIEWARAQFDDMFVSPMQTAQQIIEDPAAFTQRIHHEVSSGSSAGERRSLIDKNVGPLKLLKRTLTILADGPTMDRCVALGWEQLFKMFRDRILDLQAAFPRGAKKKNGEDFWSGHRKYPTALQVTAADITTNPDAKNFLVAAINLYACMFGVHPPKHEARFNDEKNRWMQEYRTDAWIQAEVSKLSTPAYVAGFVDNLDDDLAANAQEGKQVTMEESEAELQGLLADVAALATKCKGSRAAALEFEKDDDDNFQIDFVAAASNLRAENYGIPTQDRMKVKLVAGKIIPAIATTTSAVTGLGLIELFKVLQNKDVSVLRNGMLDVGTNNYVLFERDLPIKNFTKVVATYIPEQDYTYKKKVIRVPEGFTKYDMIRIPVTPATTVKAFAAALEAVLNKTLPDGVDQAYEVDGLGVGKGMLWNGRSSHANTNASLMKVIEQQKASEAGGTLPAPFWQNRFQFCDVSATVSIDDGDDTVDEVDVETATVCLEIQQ
The assay can be described thus: Leishmania donovani Ubiquitin Activating Enzyme (LdE1). The settings on record: 30 µM. It is filed as functional.

For assay [3], the target named is Sialic acid-binding Ig-like lectin 9 (Homo sapiens) (UniProt Q9Y336). Put plainly: Hs-Siglec9 ALPHAscreen SOP 20170721. The settings on record: 10 µM.
Chain of Sialic acid-binding Ig-like lectin 9 (Homo sapiens) (Q9Y336 whole entry): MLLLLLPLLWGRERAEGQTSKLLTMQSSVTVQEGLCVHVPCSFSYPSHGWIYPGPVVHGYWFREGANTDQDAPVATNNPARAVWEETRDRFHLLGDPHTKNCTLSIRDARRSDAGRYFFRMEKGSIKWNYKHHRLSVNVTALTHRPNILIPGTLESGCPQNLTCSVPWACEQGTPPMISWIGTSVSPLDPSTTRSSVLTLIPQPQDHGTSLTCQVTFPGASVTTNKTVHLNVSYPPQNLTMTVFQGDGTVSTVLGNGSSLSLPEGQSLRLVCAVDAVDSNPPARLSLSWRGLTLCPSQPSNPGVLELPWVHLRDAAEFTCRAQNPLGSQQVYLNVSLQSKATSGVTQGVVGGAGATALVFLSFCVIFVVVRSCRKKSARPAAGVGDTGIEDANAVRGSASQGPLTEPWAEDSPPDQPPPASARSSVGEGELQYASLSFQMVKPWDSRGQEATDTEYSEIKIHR
A further assay relates to Trypanosoma cruzi. The assay can be described thus: Trypanosoma cruzi phosphomannomutase and mannose-1-phosphate guanylyltransferase assay. In kind it is functional. Conditions: 10 µM.
Assay [4] addresses T2, Arginase-2, mitochondrial (Homo sapiens) (UniProt P78540).
T2 sequence (whole entry): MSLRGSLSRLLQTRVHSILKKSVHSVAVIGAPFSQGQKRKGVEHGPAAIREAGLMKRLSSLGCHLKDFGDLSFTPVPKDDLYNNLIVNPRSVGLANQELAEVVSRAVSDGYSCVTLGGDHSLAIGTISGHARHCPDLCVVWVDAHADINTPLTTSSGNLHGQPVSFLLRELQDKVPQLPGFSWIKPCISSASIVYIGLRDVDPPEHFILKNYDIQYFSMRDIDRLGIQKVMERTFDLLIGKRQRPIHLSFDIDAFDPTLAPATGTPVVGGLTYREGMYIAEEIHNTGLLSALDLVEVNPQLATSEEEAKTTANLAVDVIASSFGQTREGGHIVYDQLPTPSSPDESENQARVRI
Put plainly: in vitro enzyme assay to detect the production of urea directly proportional to the activity of Arginase II. Also: in the data most compounds retested in dose-response had high values. In kind it is functional. Conditions: 33.3 µM.

Assay [5] deals with T3, Proteasome subunit beta (Trypanosoma cruzi) (UniProt O96673).
T3 sequence (whole entry): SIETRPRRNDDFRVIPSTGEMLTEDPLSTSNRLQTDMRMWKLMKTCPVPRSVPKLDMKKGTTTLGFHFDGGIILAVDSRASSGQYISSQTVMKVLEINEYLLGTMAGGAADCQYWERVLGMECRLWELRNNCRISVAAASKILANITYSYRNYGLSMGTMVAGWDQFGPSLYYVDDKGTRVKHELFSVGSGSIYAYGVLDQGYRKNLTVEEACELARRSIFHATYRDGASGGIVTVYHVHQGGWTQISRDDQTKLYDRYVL
The assay can be described thus: Trypanosoma cruzi proteasome chymotrypsin-like activity (TcProtChymo) assay. Also: in the data most compounds retested in dose-response had high values. In kind it is functional. The settings on record: 9.37 µM.

For a further assay, the species on record is Homo sapiens. The assay can be described thus: To identify inhibition of the IFN signalling (Jak-Stat) pathway via expression of an eGFP reporter gene under the control of an IFN-stimulated response element (ISRE) containing MxA promoter. It is filed as functional. The settings on record: 30 µM.
For assay [6], the target named is T4, Tyrosyl-tRNA synthetase, putative (Trypanosoma cruzi (strain CL Brener)) (UniProt Q4DSP6).
T4 sequence (whole entry): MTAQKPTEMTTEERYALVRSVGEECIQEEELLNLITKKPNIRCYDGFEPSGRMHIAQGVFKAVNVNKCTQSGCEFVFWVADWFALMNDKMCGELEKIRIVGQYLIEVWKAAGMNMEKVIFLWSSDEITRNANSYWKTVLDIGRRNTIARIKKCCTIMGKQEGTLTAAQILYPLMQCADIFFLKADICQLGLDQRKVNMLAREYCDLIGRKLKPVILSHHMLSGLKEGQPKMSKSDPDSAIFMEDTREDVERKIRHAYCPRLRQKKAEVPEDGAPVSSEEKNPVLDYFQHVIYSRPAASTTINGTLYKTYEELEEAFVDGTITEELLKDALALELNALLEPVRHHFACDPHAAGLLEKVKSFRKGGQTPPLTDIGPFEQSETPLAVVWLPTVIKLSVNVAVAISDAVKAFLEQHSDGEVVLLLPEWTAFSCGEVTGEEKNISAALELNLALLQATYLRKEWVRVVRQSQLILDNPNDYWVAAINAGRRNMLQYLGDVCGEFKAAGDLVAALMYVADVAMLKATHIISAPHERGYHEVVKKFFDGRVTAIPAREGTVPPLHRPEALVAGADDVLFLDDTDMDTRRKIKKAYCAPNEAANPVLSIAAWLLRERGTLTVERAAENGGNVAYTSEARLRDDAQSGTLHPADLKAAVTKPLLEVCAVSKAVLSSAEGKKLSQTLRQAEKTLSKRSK
Put plainly: Trypanosoma cruzi tyrosyl tRNA synthetase (TcYRS) _High Tyrosine SOP. Also: in the data most compounds retested in dose-response had high values. It is filed as functional. Conditions: 30 µM.

Assay [7] deals with T4, Tyrosyl-tRNA synthetase, putative (Trypanosoma cruzi (strain CL Brener)). Put plainly: Trypanosoma cruzi tyrosyl tRNA synthetase (TcYRS) SOP. It is filed as functional. Conditions: 30 µM.
Assay [8] has as its target Chromo domain-containing protein 1 (Saccharomyces cerevisiae (strain ATCC 204508 / S288c) (Baker's yeast)) (UniProt P32657). Put plainly: ScCHD-1 Enzyme Inhibition Assay. Also: in the data most compounds retested in dose-response had high values. The settings on record: 30 µM. It is filed as functional.

Chain of Protein translocase subunit SecA (Escherichia coli (strain K12)) (P10408 whole entry): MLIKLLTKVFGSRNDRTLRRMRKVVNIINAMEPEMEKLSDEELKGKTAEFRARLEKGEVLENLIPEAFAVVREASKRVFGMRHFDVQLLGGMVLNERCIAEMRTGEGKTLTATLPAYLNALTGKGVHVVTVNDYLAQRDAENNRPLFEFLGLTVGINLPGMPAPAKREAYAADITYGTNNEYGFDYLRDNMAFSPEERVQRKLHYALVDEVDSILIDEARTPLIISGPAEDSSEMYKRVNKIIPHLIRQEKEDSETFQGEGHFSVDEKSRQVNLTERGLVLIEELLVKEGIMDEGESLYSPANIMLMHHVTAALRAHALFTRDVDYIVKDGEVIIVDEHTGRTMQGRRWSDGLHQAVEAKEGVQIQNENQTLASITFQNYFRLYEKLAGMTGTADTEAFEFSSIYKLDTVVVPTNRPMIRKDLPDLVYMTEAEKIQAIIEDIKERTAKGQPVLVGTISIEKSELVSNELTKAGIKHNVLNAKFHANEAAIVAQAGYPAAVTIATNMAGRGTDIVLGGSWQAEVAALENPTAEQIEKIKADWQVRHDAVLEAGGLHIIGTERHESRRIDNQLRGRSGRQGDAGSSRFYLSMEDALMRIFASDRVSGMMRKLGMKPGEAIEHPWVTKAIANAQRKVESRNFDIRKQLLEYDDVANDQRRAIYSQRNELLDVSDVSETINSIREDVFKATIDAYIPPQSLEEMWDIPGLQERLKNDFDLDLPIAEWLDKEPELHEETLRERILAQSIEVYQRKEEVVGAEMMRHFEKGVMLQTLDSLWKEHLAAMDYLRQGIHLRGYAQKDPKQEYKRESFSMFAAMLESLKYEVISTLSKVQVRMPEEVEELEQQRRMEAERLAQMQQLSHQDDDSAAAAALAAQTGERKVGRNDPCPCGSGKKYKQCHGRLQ
Chain of Chromo domain-containing protein 1 (Saccharomyces cerevisiae (strain ATCC 204508 / S288c) (Baker's yeast)) (P32657 whole entry, the tested form may be a part): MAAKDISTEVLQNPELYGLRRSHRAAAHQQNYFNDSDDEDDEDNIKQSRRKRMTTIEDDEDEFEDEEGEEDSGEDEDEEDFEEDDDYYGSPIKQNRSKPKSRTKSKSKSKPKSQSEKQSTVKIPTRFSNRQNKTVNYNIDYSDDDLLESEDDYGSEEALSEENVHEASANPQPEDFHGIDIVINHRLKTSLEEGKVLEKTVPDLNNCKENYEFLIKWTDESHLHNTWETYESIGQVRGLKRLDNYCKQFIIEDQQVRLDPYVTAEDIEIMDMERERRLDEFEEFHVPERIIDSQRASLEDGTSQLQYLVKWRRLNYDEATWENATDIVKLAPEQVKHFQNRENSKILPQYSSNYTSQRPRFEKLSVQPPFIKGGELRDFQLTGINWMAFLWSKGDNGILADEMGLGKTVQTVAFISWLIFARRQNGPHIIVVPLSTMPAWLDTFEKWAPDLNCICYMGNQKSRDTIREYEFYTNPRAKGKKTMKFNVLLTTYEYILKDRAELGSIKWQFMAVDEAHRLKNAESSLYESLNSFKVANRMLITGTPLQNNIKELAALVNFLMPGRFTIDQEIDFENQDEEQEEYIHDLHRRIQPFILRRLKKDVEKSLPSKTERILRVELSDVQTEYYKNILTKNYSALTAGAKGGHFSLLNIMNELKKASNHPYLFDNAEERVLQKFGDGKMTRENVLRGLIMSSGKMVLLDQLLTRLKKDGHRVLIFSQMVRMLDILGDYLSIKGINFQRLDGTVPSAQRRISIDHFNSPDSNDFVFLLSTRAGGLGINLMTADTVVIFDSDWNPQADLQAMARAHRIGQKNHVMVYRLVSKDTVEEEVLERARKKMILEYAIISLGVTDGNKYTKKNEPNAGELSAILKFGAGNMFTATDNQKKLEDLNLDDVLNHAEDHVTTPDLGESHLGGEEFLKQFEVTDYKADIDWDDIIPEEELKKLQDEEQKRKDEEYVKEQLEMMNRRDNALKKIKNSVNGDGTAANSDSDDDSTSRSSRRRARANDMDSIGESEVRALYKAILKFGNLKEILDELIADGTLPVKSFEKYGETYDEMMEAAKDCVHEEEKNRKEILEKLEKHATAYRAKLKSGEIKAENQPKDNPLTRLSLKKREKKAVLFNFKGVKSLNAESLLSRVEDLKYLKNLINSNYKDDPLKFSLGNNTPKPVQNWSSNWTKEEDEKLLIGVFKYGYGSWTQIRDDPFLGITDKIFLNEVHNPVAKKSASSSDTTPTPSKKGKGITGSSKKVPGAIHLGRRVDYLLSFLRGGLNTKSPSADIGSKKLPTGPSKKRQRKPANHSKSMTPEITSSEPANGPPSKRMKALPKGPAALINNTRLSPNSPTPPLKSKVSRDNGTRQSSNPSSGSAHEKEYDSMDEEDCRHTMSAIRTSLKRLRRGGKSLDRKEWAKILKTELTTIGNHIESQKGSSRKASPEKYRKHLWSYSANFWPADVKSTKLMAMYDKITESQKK

On to `COc1ncccc1NC(=O)c1cccc(C)n1`, for which the Percent Effect is 3.56% in [1]; 15.4% in assay [2]; -4.18% in assay [3]; 1.41% with Trypanosoma cruzi; 2.05% in assay [4]; 4.18% in assay [5]. Also, the Percent Effect in the assay listed under Homo sapiens is 7.05%; in [6], 9.09%; in assay [7] it was 25.3%; in assay [8], -8.29%.

As to `Cc1nc(CN2CCCC(CCNS(C)(=O)=O)C2)c[nH]1` (stereo not given), the Percent Effect in [1] is -6.15%; in assay [2], 0%; in assay [3], 1.08%; in the assay with Trypanosoma cruzi it was -0.873%; in assay [4], 3.85%; in assay [5], 1.71%. Besides, the Percent Effect in the assay filed under Homo sapiens was 7.77%; in [6], 3.72%; in [7], 9.76%; in [8] it was -0.429%.

Turning to `CO[C@@H]1CC[C@@H](N(C)C(=O)COc2ccc(F)cc2)[C@H]1O`, the Percent Effect is -0.0302% in assay [1]; 9.33% in assay [2]; 5.58% in [3]; -6.31% with Trypanosoma cruzi; 5.31% in assay [4]; 10.8% in assay [5]. The Percent Effect in the assay listed under Homo sapiens was 9.43%; in assay [6] it was 1.06%; in assay [7], 7.5%; in [8] it was -24%.

For the compound `COc1ccccc1NC(=O)CSC1CCc2ccccc2NC1=O` (stereo not given), the Percent Effect is -4.52% in assay [1]; 13.5% in assay [2]; 8.46% in assay [3]; 4.17% in the assay with Trypanosoma cruzi; 17.1% in assay [4]; 18.3% in [5]. Also, the Percent Effect was 13% in the assay filed under Homo sapiens, 5.85% in assay [6], 17.1% in assay [7] and -4.97% in assay [8].

Consider `Cc1ccc(C(O)CNCCn2cccn2)cc1C` (stereo not given), for which the Percent Effect in [1] is -4.43%; in assay [2], 2.67%; in [3], 5.78%; with Trypanosoma cruzi it was 0.803%; in [4], 1.33%; in assay [5] it was 2.97%. The Percent Effect is 4.85% in the assay listed under Homo sapiens, 3.68% in assay [6], 7.69% in [7] and -8.09% in assay [8].

Consider `Cc1cnn(C2CCCN(C(=O)c3cc(C4CC4)on3)C2)c1` (stereo not given), for which the Percent Effect in assay [1] is -4.9%; in assay [2] it was 10.3%; in assay [3] it was -6.25%; in the assay with Trypanosoma cruzi it was 5.16%; in assay [4], 0.82%; in assay [5] it was -0.939%. Besides, the Percent Effect in the assay filed under Homo sapiens was -0.883%; in [6], 4.31%; in assay [7] it was 10.8%; in [8], -1.27%.

With `Cn1nc2c(cc1=O)CN(Cc1nnc(-c3ccc(F)cc3)o1)CC2`, the Percent Effect in [1] was -0.335%; in [2], 7.69%; in assay [3], -9.64%; in the assay on Trypanosoma cruzi it was -6.48%; in assay [4], 7.79%; in assay [5], 6.23%. The Percent Effect in the assay listed under Homo sapiens is 30.1%; in assay [6], 0.478%; in assay [7], 6.02%; in assay [8], -4.76%.

Take `CC(C)(C)c1cn2nc(N3CCOC(Cn4cncn4)C3)sc2n1` (stereo not given): the Percent Effect was -1.88% in [1]; 23.1% in [2]; -8.45% in assay [3]; 7.79% in the assay with Trypanosoma cruzi; -2.46% in assay [4]; 12.4% in [5]. Moreover, the Percent Effect in the assay filed under Homo sapiens was 13.8%; in assay [6], 3.35%; in [7], 22.9%; in assay [8], -5.11%.

With `CCc1nc(CN2CCCN(C(=O)CCSC)CC2)cs1`, the Percent Effect in assay [1] was -1.79%; in [2], 12.8%; in assay [3], -12.3%; in the assay on Trypanosoma cruzi it was -7.98%; in [4], 6.15%; in assay [5], 9.81%. Moreover, the Percent Effect in the assay listed under Homo sapiens is 22.8%; in assay [6] it was 0.478%; in assay [7], 18.1%; in assay [8], -4.21%.

Turning to `COc1cc(C(=O)N2CCCS2(=O)=O)ccc1C`, the Percent Effect was -4.9% in [1]; -2.67% in assay [2]; -1.38% in [3]; 4.82% with Trypanosoma cruzi; -3.99% in assay [4]; 14.7% in assay [5]. Besides, the Percent Effect is 1.35% in the assay listed under Homo sapiens, 4.74% in assay [6], 10.3% in assay [7] and -8.07% in [8].

For the compound `COc1ccc(C[C@H]2CN(C(=O)CN(C)C)CC[C@H]2OC)cc1`, the Percent Effect in [1] is -1.58%; in assay [2], 14.3%; in assay [3], 1.4%; in the assay on Trypanosoma cruzi it was 0.563%; in [4] it was 0%; in [5], -4.21%. For the same compound, the Percent Effect in the assay filed under Homo sapiens is 5.12%; in assay [6] it was -8.7%; in [7], 10%; in [8], -0.592%.

On to `CC(C)NC(=O)N1CCC2(C1)CN(c1ccsc1)C(=O)CN2C` (stereo not given), for which the Percent Effect in [1] is -2.47%; in assay [2], 9.09%; in assay [3], -13.1%; with Trypanosoma cruzi, -3.41%; in assay [4], 5.26%; in assay [5] it was 20.6%. Further, the Percent Effect in the assay listed under Homo sapiens was -8.36%; in assay [6], 6.84%; in assay [7] it was 10.3%; in [8], 10.4%.
